This is an account of results in the supplement of paper PMC6522484.

Experiment [1] deals with DLD1. Description: cell viability (CellTiter-Glo) relative to plate median (fraction of plate median); higher = more viable cells. Conditions: 5 µM; treatment time 24 h; reporter: 7TFP. The method in brief: (§1)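 Colorectal cancer cell lines stably transduced with lentiviral TCF/Wnt firefly luciferase reporters (7TFP or TCF4/Wnt) were seeded in 384-well plates. 24 h later they received library compounds at a final 5 µM for 24 h. Parallel plates were read for firefly luciferase or CellTiterGlo luminescence on a Tecan F500 reader. Each well's signal was normalised to the plate median (webcellHTS2, additive, no log transformation), and the mean of two independent replicates is reported.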

The test system of experiment [2] is HCT116. The description is as above. Conditions: 5 µM; treatment time 24 h; reporter: TCF4/Wnt. In short, it runs like this: as §1
In experiment [3] the test system is SW480. The experiment is described as above. Conditions: 5 µM; treatment time 24 h; reporter: 7TFP. The method in brief:
as §1

Experiment [4] concerns DLD1. Description: TCF/Wnt firefly luciferase reporter signal relative to plate median (fraction of plate median); higher = higher Wnt reporter signal. Conditions: 5 µM; treatment time 24 h; reporter: 7TFP. In short, it runs like this:
as §1

Experiment [5] concerns SW480. The description is as above. To be noted: 5 µM; treatment time 24 h; reporter: 7TFP. In short, it runs like this: as §1
For experiment [6], the system named is DLD1. Description: cell viability (CellTiter-Glo) relative to plate median (fraction of plate median); higher = more viable cells. To be noted: 10 µM, treatment time 24 h. In short, it runs like this:
(§2)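 Colorectal cancer cell lines stably transduced with lentiviral TCF/Wnt firefly luciferase reporters (7TFP or TCF4/Wnt) were seeded in 384-well plates. 24 h later they received kinase inhibitor library compounds at a final 10 µM for 24 h. Parallel plates were read for firefly luciferase or CellTiterGlo luminescence on a Tecan F500 reader. Each well's signal was normalised to the plate median (webcellHTS2, additive, no log transformation), and the mean of two independent replicates is reported.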
In general terms: ATP-based viability assays read luminescence as a measure of living cells.

Experiment [7] relates to HCT116. The description is as above. Conditions: 10 µM; treatment time 24 h; reporter: TCF4/Wnt. In short, it runs like this:
as §2

The subject of experiment [8] is SW480. The experiment is described as above. Conditions: 10 µM; treatment time 24 h; reporter: 7TFP. In short, it runs like this:
as §2

In experiment [9] the test system is DLD1. Description: TCF/Wnt firefly luciferase reporter signal relative to plate median (fraction of plate median); higher = higher Wnt reporter signal. Conditions: 10 µM, treatment time 24 h. The method in brief: as §2
For orientation: A reporter such as luciferase makes a cellular process visible.

Experiment [10] deals with HCT116. The experiment is described as above. To be noted: 10 µM; treatment time 24 h; reporter: TCF4/Wnt. In short, it runs like this: as §2
In experiment [11] the test system is SW480. The experiment is described as above. Conditions: 10 µM; treatment time 24 h; reporter: 7TFP. In short, it runs like this: as §2

± gives the standard deviation of the averaged measurements.

In the case of `COc1cc(C/C=C/c2ccccc2)c(OC)cc1O`, the cell viability in experiment [1] is 1.02 ± 0.055; in experiment [2], 1.06 ± 0.093; in experiment [3], 1.03 ± 0.042. Further, the “TCF/Wnt firefly luciferase reporter signal” value in experiment [4] stood at 1.05 ± 0.22; in experiment [5], 1.04 ± 0.035.
On to `CC1(COc2ccc3c(c2)ncn3-c2ccc3cccc(N4CCC(N)CC4)c3n2)COC1`, for which the cell viability is 0.975 ± 0.02 in experiment [6] (reporter: 7TFP), 1.14 ± 0.11 in [6] (reporter: TCF4/Wnt), 0.536 ± 0.13 in experiment [7] and 1.02 ± 0.014 in experiment [8]. For the same molecule, the “TCF/Wnt firefly luciferase reporter signal” value is 1.48 ± 0.25 in experiment [9] (reporter: 7TFP), 1.73 ± 0.064 in experiment [9] (reporter: TCF4/Wnt), 0.288 ± 0.11 in experiment [10] and 1.64 ± 0.014 in experiment [11].
For the molecule `CCCCCCc1ccc(O)cc1O.Nc1c2ccccc2nc2ccccc12`, the cell viability in experiment [1] was 1.03 ± 0.056; in [2], 0.829 ± 0.0071; in [3] it was 1.1 ± 0.057. Also, the entries for the “TCF/Wnt firefly luciferase reporter signal” value in [4] and in experiment [5] were 1.98 ± 0.34 and 0.848 ± 0.045, respectively.
Take `COc1ccccc1OCC(O)CN1CCN(CC(=O)Nc2c(C)cccc2C)CC1` (centres undefined): the cell viability was found to be 0.977 ± 0.018 in [1], 0.927 ± 0.018 in experiment [2] and 0.944 ± 0.013 in experiment [3]. Further, the results for the “TCF/Wnt firefly luciferase reporter signal” value in experiment [4] and in experiment [5] were 1.04 ± 0.028 and 0.881 ± 0.0092, respectively.
For `C=CC(C1=CC(=O)C=CC1=O)c1ccccc1` (centres undefined) the same measures were 0.965 ± 0.064, 0.884 ± 0.098, 0.943 ± 0.038, 0.885 ± 0.022 and 0.984 ± 0.037.
Regarding `C=CCNC1=C2C[C@@H](C)C[C@H](OC)[C@H](O)[C@@H](C)/C=C(\C)[C@H](OC(N)=O)[C@@H](OC)/C=C\C=C(/C)C(=O)NC(=CC1=O)C2=O`, the results for the cell viability in experiment [1], in experiment [2] and in experiment [3] were 1.07 ± 0.014, 0.623 ± 0.023 and 0.972 ± 0.04, respectively. The “TCF/Wnt firefly luciferase reporter signal” value amounted to 0.878 ± 0.15 in experiment [4] and 0.731 ± 0.029 in experiment [5].
For `CCc1cn([C@H]2C[C@H](O)[C@@H](CO)O2)c(=O)[nH]c1=O` the same measures were 0.9885 ± 0.0021, 0.968 ± 0.073, 1.01 ± 0.023, 1.03 ± 0.14 and 1.08 ± 0.085.
Regarding `CC(=O)NCCc1ccccc1` [N-Acetyl-phenylethylamine], the cell viability in experiment [1] stood at 1.04 ± 0.014; in experiment [2], 1.01 ± 0.12; in experiment [3], 1.02 ± 0.072. In addition, the “TCF/Wnt firefly luciferase reporter signal” value amounted to 1.03 ± 0.028 in experiment [4] and 1.02 ± 0.079 in [5].
As for `COc1c(OC)c2occc2c2oc(=O)ccc12`, the cell viability was 1.004 ± 0.0085 in experiment [1], 0.829 ± 0.16 in experiment [2] and 1.02 ± 0.077 in experiment [3]. Besides, the entries for the “TCF/Wnt firefly luciferase reporter signal” value in experiment [4] and in [5] were 0.802 ± 0.21 and 0.948 ± 0.011, respectively.
For the molecule `Cc1cn(-c2cc(NC(=O)c3ccc(C)c(Nc4nccc(-c5cccnc5)n4)c3)cc(C(F)(F)F)c2)cn1` [Nilotinib (AMN-107)], the cell viability turned out to be 0.808 ± 0.028 in experiment [6] (reporter: 7TFP), 0.935 ± 0.041 in experiment [6] (reporter: TCF4/Wnt), 0.9715 ± 0.005 in [7] and 0.973 ± 0.053 in experiment [8]. Besides, the “TCF/Wnt firefly luciferase reporter signal” value in experiment [9] (reporter: 7TFP) stood at 0.873 ± 0.054; in [9] (reporter: TCF4/Wnt), 0.708 ± 0.12; in experiment [10] it was 0.894 ± 0.028; in experiment [11], 1.04 ± 0.028.
Turning to `COc1cc(Nc2ncc(F)c(Nc3ccc4c(n3)N(COP(=O)(O)O)C(=O)C(C)(C)O4)n2)cc(OC)c1OC` [R788 (Fostamatinib)], the cell viability stood at 0.89 ± 0.13 in [6] (reporter: 7TFP), 0.959 ± 0.046 in [6] (reporter: TCF4/Wnt), 0.888 ± 0.086 in experiment [7] and 0.923 ± 0.037 in experiment [8]. Also, the “TCF/Wnt firefly luciferase reporter signal” value in experiment [9] (reporter: 7TFP) was 0.781 ± 0.21; in experiment [9] (reporter: TCF4/Wnt), 0.831 ± 0.079; in experiment [10] it was 2.88 ± 0.22; in experiment [11] it was 0.879 ± 0.079.
`c1ccc([C@H]2CN3CCSC3=N2)cc1`: the values for the cell viability in experiment [1], in experiment [2] and in [3] were 1.01, 0.943 ± 0.11 and 1.02 ± 0.048, respectively. The “TCF/Wnt firefly luciferase reporter signal” value turned out to be 0.943 ± 0.043 in experiment [4] and 0.947 ± 0.066 in experiment [5].
Consider `C[C@@H]1C[C@H]2[C@@H]3CCC4=CC(=O)C=C[C@]4(C)[C@@]3(F)[C@@H](O)C[C@]2(C)[C@@]1(O)C(=O)COP(=O)(O)O`, for which the figures for the cell viability in experiment [1], in experiment [2] and in [3] were 1.03 ± 0.052, 1.02 ± 0.075 and 1.01 ± 0.093, respectively. In addition, the figures for the “TCF/Wnt firefly luciferase reporter signal” value in experiment [4] and in experiment [5] were 0.954 ± 0.065 and 0.906 ± 0.0014, respectively.
Regarding `OCc1cccnc1`, the cell viability turned out to be 0.978 ± 0.088 in experiment [1], 1.05 ± 0.17 in [2] and 0.934 ± 0.016 in [3]. Further, the results for the “TCF/Wnt firefly luciferase reporter signal” value in experiment [4] and in experiment [5] were 0.988 ± 0.12 and 0.917 ± 0.017, respectively.
